The text below walks through data of PubChem BioAssay (Tox21).

Inconclusive results are not listed. Values without a mark were called inactive. Activity calls are given as the source filed them. Calls come from the whole dose curve.
% is set by controls: 0 for no effect and ±100 for the full control effect.

The assay in a line: qHTS assay for small molecule agonists of the p53 signaling pathway (AID 651631). Note: nearly all actives have a fitted effect of over 15% in size. Conditions: HCT-116 p53RE-bla reporter, beta-lactamase FRET ratio, 16 h; series mostly up to 73.3 µM; activation: at the top concentration. From the text: U.S. Tox21 Program National Center for Advancing Translational Sciences [NCATS] NIH Chemical Genomics Center [NCGC] U.S. Environmental Protection Agency [EPA] National Institutes of Environmental Health Sciences [NIEHS] National Toxicology Program [NTP] U.S. Food and Drug Administration [FDA] Tox21 Assay Overview: p53, a tumor suppressor protein, is activated following cellular insult, including DNA damage and other cellular stresses. The activation of p53 regulates cell fate by inducing DNA repair, cell cycle arrest, apoptosis, or cellular senescence. The activation of p53, therefore, is a good indicator of DNA damage and other cellular stresses. The CellSensor p53RE-bla HCT-116 cell line (Invitrogen) contains a stably integrated beta-lactamase reporter gene under control of the p53 response elements. The activation of the reporter gene under culture conditions can be detected by fluorescence intensity. This cell line was used to screen the Tox21 compound library in a 1536-well plate format and to identify agonists that activate the p53 signaling pathway.
Tox21 Assay Protocol Summary: The p53RE-bla cells were dispensed at 4,000 cells/5 ul/well in 1536-well black wall/clear bottom plates using a Multidrop dispenser. After the assay plates were incubated at a 37 C/5% CO2 incubator for 5 hours, 23 nL of compounds dissolved in DMSO, positive controls or DMSO only was transferred to the assay plate by a pin tool. The plates were incubated at 37 C for 16 hours. After 1 uL of LiveBLAzerTM B/G FRET substrate was added using a Flying Reagent Dispenser, the plates were incubated at room temperature for 2 hours, and fluorescence intensity was measured by an Envision plate reader.
(In general: Quantitative high-throughput screening tests each substance at several concentrations.)
With `CCC(O)C(C)(C)C` (stereo not given), the “activation” value was 2.07% [at 95.1 µM].

On to `C1=CCC(c2ccccc2)CC1` (stereo not given), for which the “activation” value is 1.5%.

With `Nc1ccc(S(=O)(=O)Nc2ccccn2)cc1`, the “activation” value is -1.91% [at 34.7 µM].

In the case of `C[N+](C)(C)CC(O)CCl` (stereo not given), the “activation” value was -6.27% [at 95.1 µM].

For the molecule `CCCCCC1Nc2cc(C(F)(F)F)c(S(N)(=O)=O)cc2S(=O)(=O)N1` (stereo not given), the “activation” value was -2.21%.

In the case of `CCCO`, the “activation” value is 0.165%.

On to `CC(=O)/C=C/c1ccco1`, for which the “activation” value is -1.46% [at 95.1 µM].

As for `CC(=O)N(CC(O)CO)c1c(I)c(C(=O)NCC(O)CO)c(I)c(C(=O)NCC(O)CO)c1I` (stereo not given), the “activation” value is 2.64%.

As to `C1=C\CC/C=C\CC/1`, the “activation” value was 1.33% [at 95.1 µM].

Regarding `FC(F)(F)c1ccc(Cl)cc1Cl`, the “activation” value was -2.59%.

`CC(Cl)COP(=O)(OCC(C)Cl)OCC(C)Cl` (stereo not given): the “activation” value is -1.97%.

Take `CC(=O)Nc1ccc(C)cc1`: the “activation” value is -2.86%.

Turning to `COc1ccc(OC)c(NC(=O)CC(C)=O)c1`, the “activation” value was 2.92%.

Turning to `CN(C)CCOCCN(C)CCO`, the “activation” value was -1.7%.

Regarding `Nc1c(NC/C=C\COc2cc(CN3CCCCC3)ccn2)c(=O)c1=O`, the “activation” value was -2.59%.

Consider `COc1cc2c3cc1Oc1cc(ccc1O)C[C@@H]1c4c(cc(OC)c(O)c4Oc4ccc(cc4)C[C@@H]3N(C)CC2)CC[N+]1(C)C`, for which the “activation” value is -0.703%.

Turning to `CCCCCCCCCCC`, the “activation” value was -4.46%.

Regarding `COc1ccc(NS(=O)(=O)c2ccc(N)cc2)nn1`, the “activation” value is -3.12% [at 34.7 µM].

With `CC(C)SCc1ccco1`, the “activation” value is -2.06% [at 34.7 µM].

Take `CCOC(=O)CCc1ccccc1`: the “activation” value was -2.1%.

Consider `CCCCCCCCC(=O)OCC`, for which the “activation” value was -2.14%.

For `O=c1[nH]c(=O)c2[nH]c(=O)[nH]c2[nH]1`, the outcome was inactive.

With `C=CC(C)(O)CC/C=C(\C)CC` (stereo not given), the “activation” value is -2.2%.

`O=C(COCCOCCOCC(=O)Nc1c(I)cc(I)c(C(=O)O)c1I)Nc1c(I)cc(I)c(C(=O)O)c1I`: the “activation” value is -2.5%.

With `CC(=O)Nc1ncc([N+](=O)[O-])s1`, the “activation” value was -1.97%.

`CCOc1ccc(NC(=O)OC(C)C)cc1OCC`: the “activation” value is -0.582%.

With `CN(C)CCCNCCC#N`, the “activation” value is -1.34%.

Regarding `C=C(C)C(=O)OC1CC(C)CC(C)(C)C1` (stereo not given), the “activation” value is 1.39%.

On to `OC[C@@H](O)[C@H](O)[C@@H](O)[C@@H](O)CO`, for which the “activation” value is 0.607%.

In the case of `C=C(C)C(=O)OC`, the “activation” value was -2.68%.

On to `CC1(N)CCC(C(C)(C)N)CC1` (stereo not given), for which the “activation” value was -1.8%.

`Cc1nc(C)nc(N2C[C@@H](C)N(c3ccnc([C@@H](C)O)n3)[C@@H](C)C2)n1`: the “activation” value is -4.34%.

On to `CC(C)CCCC(C)CC=O` (stereo not given), for which the “activation” value is 7.23%.

As for `Nc1cc(C(=O)O)ccc1Cl`, the “activation” value was -1.53%.

For the molecule `CCOC(=O)OCC/C(SC(=O)OCC)=C(\C)N(C=O)Cc1cnc(C)nc1N`, the “activation” value is -2.97%.

Consider `O=C1c2ccccc2-c2ccccc21`, for which the “activation” value is -4.54% [at 95.1 µM].

For the molecule `O=C(CN1CCN(Cc2ccc3c(c2)OCO3)CC1)N1c2ccccc2Sc2ccccc21`, the “activation” value is 1.92%.

Regarding `Nc1cc(S(=O)(=O)O)ccc1S(=O)(=O)O`, the “activation” value is -2.21%.

As for `CCCOC(=O)CCCCC(=O)OCCC`, the “activation” value is -1.77%.

`C=C(C)C(=O)OCCCCCCOC(=O)C(=C)C`: the “activation” value is -1.19%.
